In PubChem BioAssay:
“And” between values parts separate entries of the source, which are not always exact repeats. Equal entries are not always repeated. For some assays here: Results with a measured potency or affinity are listed apart. The source made the active and inactive calls.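 The calls were made as follows, unless noted: active = compounds killing one labelled cell type while sparing the other, by normalised counts and ratio limits, not self-fluorescent; inactive = the rest.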

Key:
[1] = differential killing of epithelial or mesenchymal cells, primary screen, imaging, PC-3E GFP, TEM4-18 mCherry, co-culture (AID 1345086); conditions: imaging cell counts, at 1 µM; for red/green cell ratio (normalised): actives lie on both sides;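 as to all read-outs here: cells exposed to compound for 72 h before imaging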;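 as to red/green cell ratio (normalised): normalised mesenchymal count divided by normalised epithelial count so high means epithelial killing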
[2] = test system: Aerobactin synthetase IucA (Klebsiella pneumoniae hvKP1); assay: Biochemical IucA enzyme inhibition primary screen of the Spectrum library (AID 1346200; call rule not given here;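 also: 100% = wells without compound and 0% = wells lacking enzyme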); conditions: malachite green pyrophosphate, A620, at 8 µM, stronger effect = lower value
[3] = liver-stage malaria parasite growth inhibition, primary screen, cell-based, HepG2, luciferase luminescence, HepG2 viability (AID 624349; in the data active = parasite load remaining mostly below about 12%, no sharp cut-off; inactive = mostly above about 10%;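 also: 100% = mean of DMSO negative control wells on the same plate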); conditions: P. berghei liver stage in HepG2, luciferase luminescence, concentration not given here; parasite load remaining: stronger effect = lower value; viability: measured here: HepG2 viability without parasites
[4] = sensitizers of A549 cells to miR-34 induction, primary screen, imaging, A549 dox-inducible miR-34, nuclei and caspase counts (AID 1347080;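 active = compounds whose cell count with miR-34 switched on is under 0.7 times the count with it off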); conditions: A549 miR-34 inducible, Hoechst nuclei count, 48 h
[5] = polyglutamine-triggered caspase-3 activation inhibitors, cell-based (AID 1583); conditions: polyglutamine-induced caspase-3 activation, cell assay; stronger effect = higher value;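 tested at 10 µM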
[6] = suppressors of polyQ aggregation in yeast, 75Q-TubU reporter (AID 1593); conditions: Yeast 75Q polyglutamine aggregation reporter
[7] = rescue of polyQ-huntingtin neuronal dysfunction in worms, whole organism, C. elegans mechanosensory neurons, N-terminal huntingtin (AID 1599); conditions: touch response, stronger effect = higher value
[8] = inhibitors of mitochondrial cytochrome c release, biochemical, purified mitochondria (AID 1603); conditions: stronger effect = lower value;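 also: mouse liver mitochondria challenged with calcium chloride; signal normalized to the plate average as 100%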
[9] = inhibitors of polyQ protein aggregation (AID 1604); conditions: polyglutamine-induced protein aggregation inhibition assay; stronger effect = higher value; tested at 2.5 µM
[10] = enhancers of glutamate uptake in motor neurons, MN-1 cell line (AID 1612); conditions: MN-1 motor neuron cells, stronger effect = higher value;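 also: tested at 1 µM final; 0% = mean of DMSO vehicle wells on each plate; positive means more glutamate uptake than control and negative means less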
[11] = reducers of polyQ inclusions in PC12 cells, cell-based, NGF-treated PC12, GFPQ80 (AID 1614); conditions: PC12 NGF-treated GFP-polyQ80 inclusion reduction;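 also: lower means fewer inclusions and 0 means no inclusions at all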
[12] = suppressors of polyglutamine aggregation in yeast, 75Q-TubH (AID 1616); conditions: S. cerevisiae 75Q-TubH polyglutamine aggregation suppression; stronger effect = higher value
[13] = viability rescue of complex I mutant cybrids, primary screen, cell-based, galactose medium, ATP luminescence (AID 1645843;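 active = z-score of at least 1.8 in each of two replicates, scored against plate mean and spread of sample wells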;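 also: positive z means more ATP and so rescue of galactose-driven cybrid death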); conditions: complex I mutant cybrid cells, 72 h, stronger effect = higher value
[14] = counts scaled to control wells, 1 = unselective
[15] = measured here: epithelial PC-3E GFP cell survival
[16] = measured here: mesenchymal TEM4-18 mCherry cell survival
[17] = measured here: relative caspase fold change +Dox/-Dox
[18] = measured here: total cells with miR-34 induction, stronger effect = lower value
[19] = measured here: total cells without miR-34 induction

Question: With `CC(C)=CCC[C@H](C)[C@H]1CC[C@]2(C)C[C@H]3[C@@H](C(=O)C[C@@]3(C)O)/C(C=O)=C\C[C@@H]12` as the molecule, how does the red/green cell ratio (normalised) [1, 14] read?
Answer: 0.95 (inactive)

Question: And the normalised cell number [1, 15]?
Answer: 0.85

Question: And the normalised cell number [1, 16]?
Answer: 0.8

Question: For `C[C@@H]1CC[C@@]2(OC1)OC1C(O)C3C4CC[C@H]5C[C@H](O[C@@H]6O[C@H](CO)[C@H](O[C@@H]7O[C@H](CO)[C@@H](O)[C@H](O[C@@H]8OC[C@@H](O)[C@H](O)[C@H]8O)[C@H]7O[C@@H]7O[C@H](CO)[C@H](O)[C@H](O[C@@H]8O[C@H](CO)[C@@H](O)[C@H](O)[C@H]8O)[C@H]7O)[C@H](O)[C@H]6O)[C@H](O)C[C@]5(C)C4CC[C@]3(C)C1[C@@H]2C` (stereo partly specified), which red/green cell ratio (normalised) [1] is on record?
Answer: 0.84 (inactive)

Question: And the normalised cell number [1, 15]?
Answer: 0.9

Question: What about the normalised cell number [1, 16] of the same molecule?
Answer: 0.76

Question: What about the activity remaining [2] of the same molecule?
Answer: 111% (inactive)

Question: With `COc1cc2c(cc1OC)[C@@]13CCN4CC5=CCOC6CC(=O)N2C1[C@H]6[C@H]5C[C@H]43` (stereo partly specified) as the molecule, how does the parasite load remaining [3] read?
Answer: 97.7% (inactive) and 56.5% (inactive)

Question: And the viability [3]?
Answer: 63.5% and 87.4%

Question: And the red/green cell ratio (normalised) [1]?
Answer: 1.35 (inactive)

Question: And the red/green cell ratio (normalised) [1, 14]?
Answer: 0.96 (inactive)

Question: And the normalised cell number [1, 15]?
Answer: 1.05 and 0.91

Question: What about the normalised cell number [1, 16] of the same molecule?
Answer: 1.02 and 1.23

Question: And the activity remaining [2]?
Answer: 105% (inactive)

Question: And the fold change ([4]; stronger effect = lower value)?
Answer: 0.942 (inactive)

Question: What about the fold change [4, 17] of the same molecule?
Answer: 2.52

Question: And the cell count [4, 18]?
Answer: 11600

Question: And the cell count [4, 19]?
Answer: 12300

Question: Which red/green cell ratio (normalised) [1, 14] does the source give for `O=C(O)COc1ccc(O)cc1` here?
Answer: 1.05 (inactive)

Question: And the normalised cell number [1, 15]?
Answer: 1.09

Question: What about the normalised cell number [1, 16] of the same molecule?
Answer: 1.15

Question: With `O=[N+]([O-])c1ccc(CN2CCNCC2)cc1` as the molecule, how does the red/green cell ratio (normalised) [1, 14] read?
Answer: 0.74 (inactive)

Question: What about the normalised cell number [1, 15] of the same molecule?
Answer: 1.45

Question: And the normalised cell number [1, 16]?
Answer: 1.07

Question: With `CC(=O)OC1CC[C@@]2(C)C(CCC3C2CC[C@]2(C)C(C4=CC(=O)OC4)C(OC(C)=O)CC32O)C1` (stereo partly specified) as the molecule, how does the red/green cell ratio (normalised) [1, 14] read?
Answer: 0.21 (inactive)

Question: And the normalised cell number [1, 15]?
Answer: 0.16

Question: What about the normalised cell number [1, 16] of the same molecule?
Answer: 0.03

Question: And the activity remaining [2]?
Answer: 109% (inactive)

Question: With `C[C@@H]1CC[C@H]2[C@@H](C)C(=O)O[C@@H]3O[C@]4(C)CC[C@@H]1[C@]32OO4` as the molecule, how does the red/green cell ratio (normalised) [1, 14] read?
Answer: 1.06 (inactive)

Question: And the normalised cell number [1, 15]?
Answer: 0.97

Question: And the normalised cell number [1, 16]?
Answer: 1.03

Question: Which red/green cell ratio (normalised) [1] does the source give for `COc1cccc([C@]2(O)CCCC[C@H]2CN(C)C)c1` here?
Answer: 1.34 (inactive)

Question: What about the normalised cell number [1, 15] of the same molecule?
Answer: 1.13

Question: What about the normalised cell number [1, 16] of the same molecule?
Answer: 1.5

Question: What about the activity remaining [2] of the same molecule?
Answer: 98.7% (inactive)

Question: What about the fold change ([4]; stronger effect = lower value) of the same molecule?
Answer: 0.9 (inactive)

Question: What about the fold change [4, 17] of the same molecule?
Answer: 6.33

Question: What about the cell count [4, 18] of the same molecule?
Answer: 11600

Question: And the cell count [4, 19]?
Answer: 12900

Question: With `NC1C[C@H]1c1ccccc1` (stereo partly specified) as the molecule, how does the inhibition [5] read?
Answer: -1.78%

Question: What about the score [6] of the same molecule?
Answer: 0.95

Question: What about the rescue above control [7] of the same molecule?
Answer: 2.94

Question: And the cytochrome c release ratio [8]?
Answer: 0.57

Question: And the inhibition of aggregation [9]?
Answer: -4.08%

Question: And the glutamate uptake change [10]?
Answer: 0.89%

Question: And the inclusion score [11]?
Answer: 2

Question: What about the aggregation suppression score [12] of the same molecule?
Answer: 1.29

Question: And the parasite load remaining [3]?
Answer: 139% (inactive) and 41.7% (inactive)

Question: What about the viability [3] of the same molecule?
Answer: 72.4% and 86.6%

Question: And the red/green cell ratio (normalised) [1]?
Answer: 1.23 (inactive)

Question: What about the normalised cell number [1, 15] of the same molecule?
Answer: 0.99

Question: What about the normalised cell number [1, 16] of the same molecule?
Answer: 1.22

Question: What about the activity remaining [2] of the same molecule?
Answer: 123% (inactive)

Question: What about the fold change ([4]; stronger effect = lower value) of the same molecule?
Answer: 0.916 (inactive)

Question: And the fold change [4, 17]?
Answer: 1.81

Question: What about the cell count [4, 18] of the same molecule?
Answer: 11800

Question: And the cell count [4, 19]?
Answer: 12900

Question: What does the source list for `CN(CCC(N)CC(=O)N[C@H]1C=CC(n2ccc(N)nc2=O)O[C@@H]1C(=O)O)C(=N)N` (stereo partly specified)?
Answer: red/green cell ratio (normalised) [1, 14]: 0.77 (inactive); normalised cell number [1, 15]: 1.2; normalised cell number [1, 16]: 0.93; activity remaining [2]: 109% (inactive)

Question: With `C=C1CC2C(CC[C@]3(C)C(=O)CCC23)[C@@]2(C)C=CC(=O)C=C12` (stereo partly specified) as the molecule, how does the parasite load remaining [3] read?
Answer: 9.27% (inactive)

Question: What about the viability [3] of the same molecule?
Answer: 99%

Question: What about the red/green cell ratio (normalised) [1] of the same molecule?
Answer: 1.16 (inactive)

Question: And the normalised cell number [1, 15]?
Answer: 1.01

Question: What about the normalised cell number [1, 16] of the same molecule?
Answer: 1.17

Question: What about the activity remaining [2] of the same molecule?
Answer: 121% (inactive)

Question: And the fold change ([4]; stronger effect = lower value)?
Answer: 0.911 (inactive) and 0.833 (inactive)

Question: What about the fold change [4, 17] of the same molecule?
Answer: 1 and 2.69

Question: What about the cell count [4, 18] of the same molecule?
Answer: 8770 and 9350

Question: And the cell count [4, 19]?
Answer: 9630 and 11200

Question: And the z-score [13]?
Answer: -1.42 (inactive)

Question: Which red/green cell ratio (normalised) [1] does the source give for `C[C@]12CCC3C(CC[C@H]4C[C@@H](O)CC[C@]34C)C1CCC2=O` (stereo partly specified) here?
Answer: 0.99 (inactive)

Question: And the normalised cell number [1, 15]?
Answer: 1.2

Question: What about the normalised cell number [1, 16] of the same molecule?
Answer: 1.19

Question: And the activity remaining [2]?
Answer: 102% (inactive)

Question: For `CC1[C@H](C)OC(=O)CC(O)CC(O)CC(O)CCC(O)C(O)C[C@]2(O)CC(O)C(C(=O)O)C(CC(OC3O[C@H](C)[C@@H](O)[C@H](N)[C@@H]3O)/C=C/C=C/C=C/C=C/CC/C=C/C=C/[C@H](C)[C@H]1O)O2` (stereo partly specified), which inhibition [5] is on record?
Answer: 3.51%

Question: What about the score [6] of the same molecule?
Answer: -0.11

Question: And the rescue above control [7]?
Answer: 3.77

Question: What about the cytochrome c release ratio [8] of the same molecule?
Answer: 0.93

Question: What about the inhibition of aggregation [9] of the same molecule?
Answer: 30.3%

Question: What about the glutamate uptake change [10] of the same molecule?
Answer: 9.44%

Question: And the inclusion score [11]?
Answer: 2

Question: And the aggregation suppression score [12]?
Answer: 0.00787

Question: And the parasite load remaining [3]?
Answer: 87.6% (inactive) and 108% (inactive)

Question: And the viability [3]?
Answer: 71.5% and 89.6%

Question: And the red/green cell ratio (normalised) [1]?
Answer: 1.28 (inactive)

Question: And the normalised cell number [1, 15]?
Answer: 0.98

Question: What about the normalised cell number [1, 16] of the same molecule?
Answer: 1.25

Question: What about the activity remaining [2] of the same molecule?
Answer: 89.3% (inactive)

Question: What about the fold change ([4]; stronger effect = lower value) of the same molecule?
Answer: 0.841 (inactive)

Question: And the fold change [4, 17]?
Answer: 0.89

Question: And the cell count [4, 18]?
Answer: 11200

Question: And the cell count [4, 19]?
Answer: 13400

Question: Which red/green cell ratio (normalised) [1] does the source give for `COc1cc2c(cc1OC)[C@@H]1C(=O)c3ccc4c(c3O[C@@H]1CO2)CC(C(C)C)O4` (stereo partly specified) here?
Answer: 1.13 (inactive)

Question: And the normalised cell number [1, 15]?
Answer: 0.56

Question: What about the normalised cell number [1, 16] of the same molecule?
Answer: 0.64

Question: What about the activity remaining [2] of the same molecule?
Answer: 114% (inactive)

Question: With `O=C1CC[C@@]2(O)[C@H]3Cc4ccc(O)c5c4C2(CCN3CC2CC2)[C@H]1O5` as the molecule, how does the inhibition [5] read?
Answer: -9.29%

Question: And the score [6]?
Answer: 1.49

Question: What about the rescue above control [7] of the same molecule?
Answer: -6.2

Question: What about the cytochrome c release ratio [8] of the same molecule?
Answer: 1.27

Question: What about the inhibition of aggregation [9] of the same molecule?
Answer: 61.5%

Question: What about the glutamate uptake change [10] of the same molecule?
Answer: 10.7%

Question: What about the inclusion score [11] of the same molecule?
Answer: 2

Question: And the aggregation suppression score [12]?
Answer: 1.53

Question: And the parasite load remaining [3]?
Answer: 70.5% (inactive) and 73.3% (inactive)

Question: And the viability [3]?
Answer: 84.7% and 132%

Question: And the red/green cell ratio (normalised) [1]?
Answer: 1.24 (inactive)

Question: What about the normalised cell number [1, 15] of the same molecule?
Answer: 1.01

Question: What about the normalised cell number [1, 16] of the same molecule?
Answer: 1.26

Question: And the activity remaining [2]?
Answer: 104% (inactive)

Question: And the fold change ([4]; stronger effect = lower value)?
Answer: 0.853 (inactive)

Question: And the fold change [4, 17]?
Answer: 4.3

Question: And the cell count [4, 18]?
Answer: 11500

Question: What about the cell count [4, 19] of the same molecule?
Answer: 13400
